AMA1-RON2 inh = qHTS for Inhibitors of AMA1-RON; Towards Development of Antimalarial Drug Lead: Primary Screen | Potency, µM (top dose mostly 58.2 µM), actives largely listed as inhibitors | AlphaScreen AMA1-biotinylated RON2 peptide binding | hit rate 0.2% among 360,000 | Plasmodium falciparum AMA1 (3D7) - RON2 peptide interaction; further: nearly all actives have a fitted effect of over 45% in size
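AMA1 (3D7) with his tag at 25 nM final met compounds first, then biotinylated RON2 peptide at 25 nM; detection used donor plus acceptor beads, 10 µg/mL apiece, read by AlphaScreen after 30 min at room temperature.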
AmpC detergent = qHTS Inhibitors of AmpC Beta-Lactamase (assay with detergent); P00811; hit rate 0.041% among 370,000; AID 485294, 2010; Potency, µM (highest dose often 114 µM), most hits filed as inhibitors; AmpC hydrolysis of nitrocefin, absorbance 480 nm, 0.01% Triton; further: nearly all actives have a fitted effect of over 25% in size
Target sequence (P00811 whole entry, looked up): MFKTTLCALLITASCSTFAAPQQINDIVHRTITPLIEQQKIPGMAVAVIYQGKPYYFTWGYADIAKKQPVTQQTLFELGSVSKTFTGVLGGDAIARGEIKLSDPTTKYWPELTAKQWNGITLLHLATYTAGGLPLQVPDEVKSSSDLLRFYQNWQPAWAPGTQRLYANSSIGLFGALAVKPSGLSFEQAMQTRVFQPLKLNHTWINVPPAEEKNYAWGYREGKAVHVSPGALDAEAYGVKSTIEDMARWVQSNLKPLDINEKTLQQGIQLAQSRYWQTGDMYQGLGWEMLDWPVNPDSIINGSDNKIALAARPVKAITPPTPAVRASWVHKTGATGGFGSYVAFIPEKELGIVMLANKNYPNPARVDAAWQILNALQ
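AmpC (5.3 nM in the dispensed reagent) in 20 mM phosphate pH 7.0 with 0.01% (detergent screen) or 0.0001% Triton X-100 was preincubated with compounds for 15 min at room temperature. Nitrocefin was then added from an 800 uM solution, and hydrolysis was followed at 480 nm.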
AmpC no deterg = qHTS Inhibitors of AmpC Beta-Lactamase (assay without detergent); hit rate 0.52% among 330,000; AmpC nitrocefin hydrolysis, absorbance 480 nm, 0.0001% Triton; Potency, µM (highest dose often 57.1 µM), hits mostly inhibitors; AID 485341, 2010; P00811; further: nearly all actives have a fitted effect of over 20% in size
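AmpC (5.3 nM in the dispensed reagent) in 20 mM phosphate pH 7.0 with 0.01% (detergent screen) or 0.0001% Triton X-100 was preincubated with compounds for 15 min at room temperature. Nitrocefin was then added from an 800 uM solution, and hydrolysis was followed at 480 nm.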
RE007 growth inh = qHTS Assay for Inhibitors of the HIV-1 protein Vpr. S. pombe RE007 Vpr strain, BacTiter-Glo ATP luminescence, 24 h. Potency, µM (top dose mostly 92.2 µM), hits mostly inhibitors. hit rate 0.21% among 360,000. AID 651644, 2012; active means well fitted falling curve with a large enough effect; inconclusive means small, poorly fitted or top-dose-only effect; inactive means no such curve, though single readings can be large or run the other way; further: nearly all actives have a fitted effect of over 50% in size
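Fission yeast RE007 carrying one integrated HIV-1 vpr copy, seeded at OD 0.01 in PMG+AL medium with 23 nL pinned compound. Grown 24 h at 30 degrees; viability read by BacTiter-Glo luminescence after 5 min.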
Sm TGR block = qHTS Assay for the Inhibitors of Schistosoma Mansoni Peroxiredoxins | hit rate 3% among 360,000 | purified TGR, DTNB reduction, TNB absorbance 405 nm | Potency, µM (highest dose often 114 µM), usual class: inhibitors; further: nearly all actives have a fitted effect of over 60% in size
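TGR 20 nM + NADPH 100 uM (dispensed conc.), cpd preinc 15 min RT; start with NADPH (500 uM addition) then DTNB (15 mM addition). Kinetic TNB absorbance, 405 nm filter. Four-parameter Hill fit across titration.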
Large screens that a line does not name were inactive. Sampled rows, rich in hits. Any-hit rate of the full collection: about 3.2%. Unless noted, the call rests on the fitted dose curve; in most records, active means well fitted curve in the direction sought with a large enough effect; inconclusive means small, poorly fitted or top-dose-only effect, or another doubt; inactive means no such curve, though single readings can be large; an effect the other way counts as inactive or inconclusive.

COc1cc(Cl)c(C)cc1NC(=O)c1cnn(-c2ccc(C)cc2)c1-n1cccc1	none (no result: AMA1-RON2 inh, AmpC no deterg, RE007 growth inh)
CCCCOc1ccc(N2C(=O)CC(N(O)c3ccccc3)C2=O)cc1 (stereo unspecified)	none
C[n+]1cccc2c(Br)ccc([O-])c21	Sm TGR block 45µM
Cc1ccc(N2CC(c3nnc(Cc4ccc(F)cc4)o3)CC2=O)cc1 (stereo unspecified)	none (no result: AMA1-RON2 inh, AmpC no deterg, RE007 growth inh)
O=C(Nc1ccc(Oc2ccccc2)nc1)C1CCCCN1Cc1ccc(O)cc1 (stereo unspecified)	Sm TGR block 32µM (no result: AMA1-RON2 inh, RE007 growth inh)
Cc1cc2cc(C(c3nnnn3Cc3ccco3)N3CCCCC3)c(=O)[nH]c2cc1C (stereo unspecified)	Sm TGR block 40µM
Cc1c(Cl)ccc2c1NC(=O)C21NC(CCC(N)=O)[C@H]2C(=O)N(c3ccc(Cl)cc3)C(=O)[C@H]21 (stereo partly specified)	Sm TGR block 35µM
CC(=O)OCC1(C)CN(c2ccccc2)N(C(C)=O)C1=O (stereo unspecified)	none
CCOC(=O)c1ccc(N2CSC3=C(C#N)C(c4cccs4)CC(=O)N3C2)cc1 (stereo unspecified)	none
Cc1ccc(NC(=O)COC(=O)c2ccccc2Nc2ccccc2)cc1	AmpC no deterg 25µM
COc1cc(NC(=O)Cn2ncc(Cl)c(Cl)c2=O)c(C)cc1[N+](=O)[O-]	Sm TGR block 40µM
Cn1c(Br)nc2c1c(=O)n(CC(O)COc1ccccc1)c(=O)n2C (stereo unspecified)	Sm TGR block 50µM
NC(=O)C1CCN(Cc2nc3ccccc3c(=O)[nH]2)CC1	none
Cc1c(OCC(=O)NCCCN2CCOCC2)ccc2c1oc(=O)c1ccccc12	none
C/C=C/c1cc(CN2CCN(c3ccc(OC)cc3)CC2)c(O)c(OC)c1	AMA1-RON2 inh 22µM, Sm TGR block inconclusive
Cc1ccc(C2CCN(C(=O)Nc3ccc(Cl)c(Cl)c3)C2)cc1 (stereo unspecified)	none (no result: AMA1-RON2 inh, AmpC no deterg, RE007 growth inh)
Cc1cccc(NC(=O)N2CC(=O)Nc3sc4c(c3C2c2ccccc2)CCCC4)c1C (stereo unspecified)	none (no result: AMA1-RON2 inh, AmpC no deterg, RE007 growth inh)
O=Nc1c(O)n(Cc2ccc(Cl)c(Cl)c2)c2ccccc12	AmpC no deterg 2.5µM, RE007 growth inh inconclusive
CC(NC(=O)Cn1c(=O)oc2cc(S(=O)(=O)NCc3ccccc3)ccc21)c1ccccc1 (stereo unspecified)	none (no result: AMA1-RON2 inh, AmpC no deterg, RE007 growth inh)
CC(=O)OCC1=C(C(=O)O)N2C(=O)C(NC(=O)CC(C)c3ccccc3)C2SC1 (stereo unspecified)	Sm TGR block 28µM
CC(=O)OCC1(C)CN(c2ccccc2)NC1=O (stereo unspecified)	Sm TGR block 7.9µM
FC(F)(F)c1ccc2c(c1)C1C=CCC1C(c1ccncc1)N2 (stereo unspecified)	none
O=C(c1cc(-c2ccco2)nc2ccccc12)N1CCCC(C(F)(F)F)C1 (stereo unspecified)	AmpC detergent inconclusive, Sm TGR block 35µM
CN(C(=O)COC(=O)c1nc(Cl)c(Cl)c(Cl)c1Cl)C1CCS(=O)(=O)C1 (stereo unspecified)	Sm TGR block 35µM
COc1cc(/C=C/C(=O)Nc2nc3ccc(S(=O)(=O)N(C)C)cc3s2)cc(OC)c1OC	AmpC detergent inconclusive
Cn1c(SCC(=O)NCc2ccco2)nc2ccccc2c1=O	none
CSCCC1NC2(C(=O)Nc3c2ccc(Cl)c3C)[C@@H]2C(=O)N(C3CCCC3)C(=O)[C@H]12 (stereo partly specified)	none
CCn1c(=O)c2sccc2n2c(CCCC(=O)Nc3ccc(C)cc3)nnc12	none (no result: AMA1-RON2 inh, AmpC no deterg, RE007 growth inh)
COc1cccc(NC(=O)c2sc3nc(C)c(C(=O)Nc4ccc(C)cc4C)c(-c4cccs4)c3c2N)c1	none (no result: AMA1-RON2 inh, AmpC no deterg, RE007 growth inh)
CN1c2ccc([N+](=O)[O-])cc2N(C)C1(C)c1ccccc1 (stereo unspecified)	AMA1-RON2 inh 13µM
CCCCCC(=O)N(O)C1CC(=O)N(c2ccccc2)C1=O (stereo unspecified)	RE007 growth inh 10µM, Sm TGR block inconclusive
CCCSCCCNC(=O)C1CCN(C(=O)c2cc3sccc3n2C)CC1	none (no result: AMA1-RON2 inh, AmpC no deterg, RE007 growth inh)
O=c1c2sc3ccccc3c2n(Cc2ccc(F)cc2)c(=O)n1Cc1ccccc1	none (no result: AMA1-RON2 inh, AmpC no deterg, RE007 growth inh)
CCC(Nc1ccc(-c2nc(-c3cccnc3)no2)cc1[N+](=O)[O-])c1ccccc1 (stereo unspecified)	none (no result: AMA1-RON2 inh, AmpC no deterg, RE007 growth inh)
Cc1ccc(CNC(=O)c2cn(C3CCCCC3)c(=O)c3c2c2ccccc2n3C)o1	Sm TGR block 10µM
COc1ccc(CCNC(=O)Cn2nc(C)c3c(C)n(-c4ccc(C)cc4)nc3c2=O)c(OC)c1	none (no result: AMA1-RON2 inh, RE007 growth inh)
O=C(Cn1nnc(-c2ccccc2F)n1)OCC(=O)c1ccccc1	Sm TGR block 0.794µM
COc1ccc(/C=C/C(=O)NC(=S)Nc2ccc(S(=O)(=O)Nc3ccc(OC)nn3)cc2)cc1	none
CCOC(=O)c1c(-c2ccc(C)cc2)csc1NC(=O)c1cc2ccccc2oc1=O	Sm TGR block 14µM
OC(CN1CCN(Cc2ccc3c(c2)OCO3)CC1)c1c[nH]c2ccccc12 (stereo unspecified)	none
COc1ccc(N2CCN(Cc3cc4c(cc3O)CCC4)CC2)cc1	AMA1-RON2 inh 15µM
O=C(O)COc1ccc2c(c1)O/C(=C\c1cccs1)C2=O	none
CCOC(=O)c1ccc(NC(=O)Cn2nnc(-c3ccccc3F)n2)cc1	AmpC no deterg 35.5µM
Cc1cccc(NC(=O)CSc2nc3[nH]ncc3c(=O)n2-c2ccccc2)c1	AmpC no deterg 8.9µM (no result: AMA1-RON2 inh, RE007 growth inh)
O=C(Cc1ccc(Cl)cc1)Nc1cccc(S(=O)(=O)N2CCCCC2)c1	none
CCN1CCN(C(c2ccccc2Cl)c2c(O)cc(C)n(CCOC)c2=O)CC1 (stereo unspecified)	Sm TGR block 3.5µM (no result: AMA1-RON2 inh, AmpC no deterg, RE007 growth inh)
Cc1cc(NS(=O)(=O)c2ccc(NC(=S)NC(=O)c3ccc(Br)cc3)cc2)no1	Sm TGR block 50µM
COc1ccc(C)cc1NC(=O)c1ccc(NS(=O)(=O)c2cccc3cccnc23)cc1	none
COC(=O)COc1ccc(/C=C2\C(=O)NC(=S)N(c3ccc(C)cc3)C2=O)cc1OC	AmpC detergent inconclusive, Sm TGR block 13µM
Cc1ccc(S(=O)(=O)Cc2ccc(C(=O)N3CCc4ccccc4C3)o2)cc1	AmpC detergent inconclusive, Sm TGR block 40µM
COc1ccc(CN2CCN(c3ccccc3F)CC2)cc1O	none
Cc1nc(CS(=O)(=O)c2ccc(Cl)cc2)cc(Sc2ccccc2Cl)n1	AmpC no deterg 3.5µM
CSc1ccccc1NC(=S)Nc1ccc(S(N)(=O)=O)cc1	Sm TGR block 22µM
CCC(C(=O)NC1C(=O)N2C(C(=O)O)=C(CSc3nnc(C)s3)CSC12)c1ccccc1 (stereo unspecified)	AmpC detergent inconclusive, Sm TGR block 4µM
O=C(NCc1ccco1)C(c1ccncc1)N(CCC1=CCCCC1)C(=O)Cn1nnc2ccccc21 (stereo unspecified)	AmpC detergent inconclusive, Sm TGR block 45µM
COc1ccc(S(=O)(=O)c2c(Nc3ccc(F)cc3)sc(C(=O)c3ccc4c(c3)OCO4)c2N)cc1	none (no result: AMA1-RON2 inh, AmpC no deterg, RE007 growth inh)
COc1ccc(C2CC23N=C(c2ccccc2)OC3=O)cc1 (stereo unspecified)	AmpC detergent inconclusive, Sm TGR block 22µM
COc1cccc(NC(=O)Cn2c(=O)n(CCc3ccc(OC)c(OC)c3)c(=O)c3ccccc32)c1	none (no result: AMA1-RON2 inh, AmpC no deterg, RE007 growth inh)
O=C(Cn1nnc(-c2ccccc2)n1)Nc1cccc(S(=O)(=O)N2CCOCC2)c1	AmpC no deterg 18µM
Cc1nc(N2N=C(c3ccc(Cl)cc3)CC2c2ccco2)sc1C(=O)N(C)C (stereo unspecified)	Sm TGR block inconclusive
Cc1ccc(CNC(=O)c2cn(C)c(=O)c3c2c2ccccc2n3C)o1	Sm TGR block 22µM
CCOc1ccc(C2C(C(=O)Nc3ccccc3)=C(C)Nc3nc(-c4ccccc4Cl)nn32)cc1OC (stereo unspecified)	none (no result: AMA1-RON2 inh, AmpC no deterg, RE007 growth inh)
CCc1nc2sc3c(=O)[nH]cnc3c2c2c1CSC(C)(C)C2	Sm TGR block 35µM
